Structures are written as SMILES. In all, about 330,000 compounds went through this assay and about 10,000 (3%) were called active. The list comes from a sample in which actives are over-represented; it also holds similar structures and randomly drawn compounds. A number with no mark means an inactive call.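 Rule for the calls: active = inhibition of at least 50% at 8 µM in the primary screen; inactive = the rest.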

The experiment deals with Protein Mdm4 (Homo sapiens) + E3 ubiquitin-protein ligase Mdm2 (Homo sapiens) (UniProt O15151+Q00987). Briefly: disruptors of Mdm2/MdmX RING complex – cell-based, luminescence, split luciferase, SaOS-2, uHTS, primary screen (AID 485346). The following applies: SaOS-2 split-luciferase Mdm2/MdmX complementation, at 8 µM, stronger effect = higher value.
Protein Mdm4 (Homo sapiens) + E3 ubiquitin-protein ligase Mdm2 (Homo sapiens), sequence (O15151 whole entry, looked up): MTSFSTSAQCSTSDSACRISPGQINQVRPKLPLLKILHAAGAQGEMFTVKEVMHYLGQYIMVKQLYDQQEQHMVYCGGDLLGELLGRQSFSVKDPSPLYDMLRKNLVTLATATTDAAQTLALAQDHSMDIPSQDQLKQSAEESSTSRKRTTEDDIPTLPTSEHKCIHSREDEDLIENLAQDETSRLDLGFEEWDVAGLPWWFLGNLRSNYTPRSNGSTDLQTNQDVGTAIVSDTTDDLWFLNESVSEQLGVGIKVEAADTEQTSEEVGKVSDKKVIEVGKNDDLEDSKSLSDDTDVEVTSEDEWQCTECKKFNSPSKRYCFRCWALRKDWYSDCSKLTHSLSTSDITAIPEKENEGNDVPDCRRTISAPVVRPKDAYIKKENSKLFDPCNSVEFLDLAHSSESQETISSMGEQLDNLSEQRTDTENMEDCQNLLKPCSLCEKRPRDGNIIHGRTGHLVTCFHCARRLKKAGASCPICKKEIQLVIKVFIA
Protein Mdm4 (Homo sapiens) + E3 ubiquitin-protein ligase Mdm2 (Homo sapiens), sequence (Q00987 whole entry, looked up): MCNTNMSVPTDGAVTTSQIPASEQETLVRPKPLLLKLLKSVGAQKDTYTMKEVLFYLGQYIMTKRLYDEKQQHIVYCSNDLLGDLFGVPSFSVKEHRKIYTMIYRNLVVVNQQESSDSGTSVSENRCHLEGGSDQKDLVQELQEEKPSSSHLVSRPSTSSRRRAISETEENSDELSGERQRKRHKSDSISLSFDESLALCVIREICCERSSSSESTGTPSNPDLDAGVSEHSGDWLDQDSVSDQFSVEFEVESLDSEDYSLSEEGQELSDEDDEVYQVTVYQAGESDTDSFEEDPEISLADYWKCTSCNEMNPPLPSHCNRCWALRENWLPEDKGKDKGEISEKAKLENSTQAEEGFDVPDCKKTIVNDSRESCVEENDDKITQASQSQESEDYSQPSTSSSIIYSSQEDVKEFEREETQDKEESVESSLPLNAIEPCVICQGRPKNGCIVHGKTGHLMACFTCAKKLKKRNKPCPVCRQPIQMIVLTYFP
As a reminder, the inhibition is the relative decrease from the control value, in per cent. Take `CCOC(=O)c1ccc(NC(=O)c2c(N)n(C)c(=O)[nH]c2=O)cc1`: the inhibition is 5.07%.
As to `Cc1ccc(NC(=O)Cn2nnc(C(=O)NCc3ccco3)c2N)c(C)c1`, the inhibition is 11.7%.
The result for `COC(=O)c1cc(OC)ccc1-c1ccc(OC)cc1` reads 21.1%.
For the compound `CCN1CCN(CCNC(=O)c2ccc(/C=C3/Sc4ccccc4N(Cc4cccc(C)c4)C3=O)cc2)CC1`, the inhibition is 96.1% (active).
For `CCCCN(CCCC)CCC(O)c1cc2c(Cl)cc(Cl)cc2c2cc(C(F)(F)F)ccc12` (stereo not given) the value was 60.8% (active); for `CCN(CC)S(=O)(=O)c1ccc(-c2cn3ccc(C)cc3n2)cc1`, -58.3%.
For `CC(=O)Nc1ccc(CN2CCN(Cc3ccc(F)c(F)c3)C(CCO)C2)cc1` (stereo not given), the inhibition is -4.68%.
As for `Cc1ccc(S(=O)(=O)Oc2ccc(/C=N/NC(=O)c3ccncc3)cc2)cc1`, the inhibition was 16.6%.
The result for `CC(C)(C)C1CCC(C(=O)Nc2cccnc2)CC1` (stereo not given) reads 19%; that for `COc1ccc(NC(=O)c2sc3nc(C)nc(N4CCN(c5ccccn5)CC4)c3c2C)c(OC)c1`, 36.5%; that for `CS(=O)(=O)N(CC(=O)Nc1ccc(Cl)c(Cl)c1)C1CCCCC1`, 11.5%.
The result for `CC1(c2ccccc2)NC(=O)N(CC(=O)Nc2cc(Cl)ccc2N2CCOCC2)C1=O` (stereo not given) reads 6.67%; that for `COc1ccc(C(=O)C2CCCN(Cc3cccn3-c3ccccn3)C2)c(C)c1` (stereo not given), 46.4%.
For `COc1ccc(Nc2ccc([N+](=O)[O-])cn2)cn1` the value was 8.39%; for `CC(=O)NNc1cc(=O)c2c(=O)n(C)c(=O)n(C)c2[nH]1`, -7.44%.
`CCC(C)C(N=C1NS(=O)(=O)c2ccccc21)C(=O)N1CCC(C)CC1` (stereo not given): the inhibition is 11.7%.
As for `CCn1cc(CCC(=O)NCc2ccc(F)cc2)c2ccccc21`, the inhibition is -7.13%.
For `CCOc1cccc(C(=O)Nc2nnc(-c3cccs3)s2)c1` the value was -36.4%; for `CN(NC(=O)c1ccccc1)c1nc2ccccc2nc1C(F)(F)F`, 59.8% (active); for `COc1ccc(CNC(=O)c2cc3c(=O)n4ccccc4nc3n(CC3CCCO3)c2=N)cc1` (stereo not given), 22.4%.
For `COc1cc2c(cc1OC)CN(C(=O)c1cc(=O)c3ccccc3o1)CC2` the value was 49.8%; for `Cc1cccc(-c2nc3ccc(C(=O)NCCN4CCN(C)CC4)cc3nc2-c2cccc(C)c2)c1`, 93.2% (active); for `CN(C)c1ccc(/C=C/C(=O)c2ccc(C(C)(C)C)cc2)cc1[N+](=O)[O-]`, 30.9%.
As to `Cc1cccc(NC(=O)c2cccc(S(=O)(=O)N3CCCC3)c2)n1`, the inhibition was -8.96%.
For `CC(=O)Nc1c2c(nn1-c1cccc(C)c1)CSC2` the value was 18%.
